Data as given in ChEMBL document CHEMBL3433997, “St. Jude Leishmania screening dataset” (2016).
“And” between values parts separate entries of the source, which are not always exact repeats. Identical values can stand only once.

Columns and labels:
Type in all cases: functional
[1] = molecular target: Solute carrier family 2, facilitated glucose transporter member 1 (Homo sapiens) (UniProt P11166); assay: ST_JUDE_LEISH: Cytotoxicity at 2uM final concentration against transgenic Leishmania Mexicana promastigotes LmGLUT1 that are glucose transport deficient and complemented with the human glucose transporter GLUT1. Activity is measured by DNA content using SYBR green in vitro
Chain of Solute carrier family 2, facilitated glucose transporter member 1 (Homo sapiens) (P11166 whole entry): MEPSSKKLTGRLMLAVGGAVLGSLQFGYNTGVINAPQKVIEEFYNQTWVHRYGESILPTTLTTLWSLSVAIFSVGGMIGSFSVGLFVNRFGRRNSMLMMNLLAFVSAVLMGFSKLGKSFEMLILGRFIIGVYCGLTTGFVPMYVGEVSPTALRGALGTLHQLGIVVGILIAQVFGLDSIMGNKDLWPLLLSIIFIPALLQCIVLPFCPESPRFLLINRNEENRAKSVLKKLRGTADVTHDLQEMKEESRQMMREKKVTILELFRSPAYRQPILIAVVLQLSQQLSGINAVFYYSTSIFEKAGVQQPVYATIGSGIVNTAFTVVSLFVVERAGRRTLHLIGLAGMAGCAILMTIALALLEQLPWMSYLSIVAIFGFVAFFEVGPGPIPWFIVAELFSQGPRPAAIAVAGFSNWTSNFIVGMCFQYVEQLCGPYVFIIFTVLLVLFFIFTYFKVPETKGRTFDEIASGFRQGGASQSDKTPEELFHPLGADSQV

[2] = molecular target: Hexose transporter 1 (Plasmodium falciparum) (UniProt O97467); assay: ST_JUDE_LEISH: Cytotoxicity at 2uM final concentration against transgenic Leishmania Mexicana promastigotes LmPfHT that are glucose transport deficient and complemented with the Plasmodium falciparum hexose transporter. Activity is measured by DNA content using SYBR green in vitro
[3] = molecular target: Glucose transporter (Leishmania mexicana) (UniProt O61059); assay: ST_JUDE_LEISH: Cytotoxicity at 2uM final concentration against transgenic Leishmania Mexicana promastigotes LmGT2 that are glucose transport deficient and complemented with the L. Mexicana glucose transporter 2. Activity is measured by DNA content using SYBR green in vitro

SMILES	inhibition [1]	inhibition [2]	inhibition [3]
CN(Cc1c(Cl)cnn1C)S(=O)(=O)c1ccc2ccccc2c1	5.51%	7.25%	5.64%
COc1ccc(CNC2CCN(C)CC2)cc1-c1ccc(S(=O)(=O)NCCc2ccccn2)c(C)c1	4.11%	1.98%	1.53%
Cc1ccc(C2CCN(CCCCNC(=O)c3ccc(NC(=O)c4ccc(Cl)cc4)cc3)CC2)c(OCC2CC2)c1	7.51%	6.25%	5.52%
COc1ccc2[nH]ccc(=NN=Cc3ccccc3Cl)c2c1	7.36%	12.6%	2.03%
Cc1cccc2nc(-c3cccc(-c4cccc(NC(=O)c5cccnc5)c4)c3)[nH]c12	2.26%	-0.15%	-3.86%
Cc1cccc2nc(-c3ccc(-c4cccc(CNCC5CCCO5)c4)cc3)[nH]c12 (stereo not drawn)	12.7%	10.1%	8.96%
CC(C)Nc1ccc(Nc2ccnc3cc4ccccc4cc23)cc1	1.19%	4.38%	0.5%
CCOc1ccccc1CCNCC1CCN(CC2CCCCC2)CC1	1.97%	-2.9%	2.88%
O=C(Cc1c[nH]cn1)Nc1cccc(-c2ccc(-c3nc4cc(F)ccc4[nH]3)s2)c1	3.94%	6.17%	0.26%
C=CCc1cccc(CN2CCC(c3cc(O)nc(-c4ccccn4)n3)CC2)c1O	8.38%	10.4%	0.24%
COc1ccc(NCc2cccc(-c3cccc(CNCCc4ccccc4)c3)c2)cc1	0%	0.51%	-1.32%
Cc1cc2c(cc1C(F)(F)F)N(C(=O)Nc1cc(OCCN(C(C)C)C(C)C)cc(C(F)(F)F)c1)CC2	10.4%	9.23%	6.19%
Cc1c(C)c2c(c(C)c1O)CC[C@@](C)(C(=O)N1CCC(CCN3CCC(c4c[nH]c5ccccc45)CC3)CC1)O2	7.87%	7%	4.66%
Cn1c(NC2CCN(CC3CCN(C(=O)/C=C/c4ccc(Cl)c(Cl)c4)CC3)CC2)nc2ccccc21	49.9%	13.8%	81.9%
CC(=O)N/N=C/[C@H](CCc1ccccc1)NC(=O)[C@H](CC(C)C)NC(=O)c1ccc(F)cc1	6.34%	4.34%	4.68%
Cc1cc(C)cc(OCC(O)CN(Cc2cc(Cl)cc(Cl)c2)C(=O)Nc2ccc(Cl)cc2)c1 (stereo not drawn)	0.89%	-0.94%	-0.48%
CCc1cc2c3c(N)nc(N)nc3ccc2n1C(C)CC (stereo not drawn)	85.2%	86.6%	80.3%
Clc1ccc2c(NN=Cc3cccs3)ccnc2c1	1.34%	1.3%	2.8%
Cc1ccc2c(=O)cc(CCc3cccc(F)c3F)n(CC(=O)N(Cc3ccc(-c4ccc(C(F)(F)F)cc4)cc3)C3CCN(C)CC3)c2n1	2%	0.92%	1.01%
CCCN(Cc1nnc(-c2cccs2)o1)C(=O)CSc1nnnn1-c1cc(C)cc(C)c1	4.84%	5.88%	2.71%
O=C(NC1CCN(Cc2ccccc2)CC1)c1cc(-c2cccnc2)nc2ccc(Cl)cc12	8.75%	6.45%	8.35%
CN(C)CCCOc1ccc(-c2csc(NC(=N)NCc3ccccc3)n2)cc1	1.32%	6.08%	3.86%
CCOC(=O)c1cnc2c(OC)cc(OC)c(Cl)c2c1Nc1cccc(C)c1	9.4%	8.66%	4.43%
CCC(C)(C)NC(=O)C(c1cccc(OC)c1)N(C(=O)CNC(=O)c1cccs1)c1ccc2c(c1)OCCO2 (stereo not drawn)	6.74%	6.4%	6.92%

SMILES	inhibition [1]	inhibition [2]	inhibition [3]
CC(=O)N[C@H](C(=O)Nc1ccc(-c2cccc(-c3nc4cccc(C)c4[nH]3)c2)cc1)C(C)C	1.35%	3.2%	2.45%
NCc1cccc(-c2ccc3ccnc(N)c3c2)c1	0.01%	0.05%	1.2%
O=C(Nc1cccc(-c2cc3ccccc3[nH]2)c1)C1CCN(Cc2ccccc2O)CC1	10.3%	9.31%	8.56%
CCCCCCOc1ccc(C(=O)NCCC2CCN(CCCCCNC(=O)C=Cc3ccc(Cl)c(Cl)c3)CC2)cc1	-0.8%	-0.99%	-0.17%
C=C(NC(=O)C1CCCCC1)C(=O)OC	-0.71%	2.29%	0.41%
COc1cc(OC)c2c(C)cc(NCCCN3CCOCC3)nc2c1	1.92%	0.95%	-0.42%
O=C(Nc1cccc(OC2CCN(Cc3ccccc3)CC2)c1)c1ccc([N+](=O)[O-])cc1	4.89%	4.94%	4.55%
Cn1nc(C(F)(F)F)c(-c2ccc(F)cc2)c1NC(=O)Nc1ccc(F)cc1F	2.96%	2.65%	2.29%
O=C(c1cccc(-c2cccc(-c3nc4cc(F)ccc4[nH]3)c2)c1)N1CCCCC1CN1CCC(O)C1 (stereo not drawn)	0.52%	-0.32%	0.51%
CC(CN1CCN(C)CC1)C(=O)Nc1ccc(-c2cccc(-c3nc4cc(C(F)(F)F)ccc4[nH]3)c2)cc1 (stereo not drawn)	-0.51%	0.32%	-2.84%
O=C(NCc1cccc(Br)c1)c1ccc(CNC2CCN(Cc3ccccc3)CC2)cc1	5.34%	1.61%	5.37%
CCOc1cc2c(cc1S(=O)(=O)c1ccc(COc3ccc(C(F)(F)F)cc3)cc1)CCN(C)CC2	1.72%	3.79%	1.18%
CN(C)Cc1cccc(-c2cc3c(-c4cnn(C)c4)c(Cl)cnc3[nH]2)c1	95.7%	95%	94.2%
Cc1cccc(-c2nc3[nH]c(=O)cc(NC(=O)C(C)C)n3n2)c1	-2.8%	-2.49%	-1.3%
Nc1nc(N)c2cc(Cc3ccc([N+](=O)[O-])cc3)cnc2n1	-2.65%	0.37%	-0.27%
CCNc1cc(C(=O)NC(Cc2ccccc2)C(O)CNC2CCSCC2)cc(N2CCCC2=O)c1 (stereo not drawn)	3.69%	3.13%	4%
COc1ccc(Cl)cc1N1CCN(CCCNC(=O)c2ccc(-c3nc4ccc(C(F)(F)F)cc4[nH]3)c(C)c2)CC1	2.82%	0.02%	0.17%
O=C(NCCN1CCCCC1)c1ccc(CNC(=O)c2ccc(O)c(-c3ccc(Cl)c(Cl)c3)c2)cc1	0.15%	0.04%	-0.59%
O=S(=O)(NC1CCN(c2ccnc3cc(Cl)ccc23)C1)c1cccs1 (stereo not drawn)	0.41%	-0.12%	1.61%
O=C(NCCN1CCCC1)c1cccc(-c2ccc(-c3nc4cc(F)ccc4[nH]3)s2)c1	2.21%	2.37%	3.1%
CCN(CC)CCCC(C)Nc1cc(C)nc2cc(Cl)ccc12 (stereo not drawn)	0.9%	1.6%	0.08%
COC(=O)c1ccc(-c2ccc(C(=O)NCC3CCN(c4nc(N)c5cc(OC)c(OC)cc5n4)CC3)cc2)cc1	4.1%	4.23%	2.11%
CN1CCN(CCNc2c3ccccc3nc3ccc4ccccc4c23)CC1	18.8%	17%	12.5%
Cc1cccc2nc(-c3cccc(-c4cccc(CNCCc5cccn5C)c4)c3)[nH]c12	0.04%	2.29%	-0.27%

SMILES	inhibition [1]	inhibition [2]	inhibition [3]
NC(=O)COc1c(C2CCN(CCN3CCC(CNC(=O)c4ccc(-c5ccc(C(F)(F)F)cc5)cc4)CC3)CC2)ccc2c1CCCC2	4.85%	4.29%	3.32%
COc1ccc(Nc2ncc3c(-c4cccc(NC(=O)Cc5ccncc5)c4)c[nH]c3n2)cc1OC	-0.87%	-1.41%	-1%
COc1nc2c(CCN3CC[C@H](NCc4cc(C#N)c5c(c4)OCCO5)[C@H](O)C3)ccnc2cc1F	14.4%	18%	3.29%
Cn1nccc1C(=O)NCCNCc1cccc(-c2cccc(-c3nc4cc(F)ccc4[nH]3)c2)c1	3.43%	3.28%	1.11%
CCOc1cc(C(=O)NCCN2CCCCC2)ccc1-c1nc2cc(Cl)ccc2[nH]1	1.06%	1.42%	2.06%
CCC(CC(NCCCCNC(=O)c1ccc(NC(=O)c2ccc(Cl)cc2)cc1)c1ccccc1)c1ccccc1OC (stereo not drawn)	1.72% and 1.8%	1.83% and 1.71%	1.46% and -1.08%
COc1cc2nc(NCCC(C)C)n3nc(-c4ccccc4)nc3c2cc1OC	-1.19%	-0.07%	-1.51%
CCCC[C@H](NC(=O)OC(C)(C)C)C(=O)Nc1ccc(Cc2ccc(NC(=O)[C@H](CCCC)NC(=O)OC(C)(C)C)cc2)cc1	4.27%	4.02%	4.58%
CCCc1cc(Cc2cnc(N)nc2N)cc(CCC)c1OCCCCCC(=O)OCC	4.7%	2.93%	2.52%
COc1ccc(-c2ccc(NC(=O)c3ccc(C#N)cc3)cc2)cc1CN1CCC(O)CC1	-0.1%	-0.59%	-0.53%
O=C(Nc1cccc(-c2cccc(-c3nc4cc(C(F)(F)F)ccc4[nH]3)c2)c1)c1c[nH]cn1	1.86%	3.96%	-1.42%
O=C1OC2(CCN(C(=O)c3ccc(-n4cnnn4)cc3)CC2)CN1Cc1ccc(Cl)c(Cl)c1	2.26%	3.05%	5.35%
O=C(Nc1cccc(-c2ccc(-c3nc4cc(C(F)(F)F)ccc4[nH]3)cc2)c1)c1csnn1	5.44%	8%	0.51%
OC(CNc1ccnc(Nc2cccc(CCN3CCOCC3)c2)n1)c1ccccc1 (stereo not drawn)	0.07%	3.46%	1.35%
O=S(=O)(Nc1cccc(CCN2CCC(N3CCCCC3)CC2)c1)c1ccc(-c2ccccc2)cc1	3.35%	5.01%	3.57%
CNCCNCc1cccc(-c2ccc(-c3nc4cccc(C)c4[nH]3)s2)c1	-0.6%	0.01%	-0.03%
Cc1ccc(O)cc1Nc1ccnc2cc(-c3ccc(CN4CCCCC4)o3)ccc12	14.4%	12.2%	13.8%
FC(F)(F)c1ccc2nccc(NCc3ccccc3)c2c1	6.8%	5.96%	1.41%
O=C(Nc1ccccc1)N(Cc1ccc(-c2cccc(CNCc3ccc4c(c3)OCO4)c2)cc1)C1CCN(Cc2ccccc2)CC1	-0.01%	0.92%	2.9%
CN1CCCC(OC(=O)c2ccccc2)C1 (stereo not drawn)	4.26%	3.71%	3.1%
O=C(NC1CCN(CCCOc2ccnc3cc(Cl)ccc23)C1)c1ccc(Br)cc1 (stereo not drawn)	9.74%	7.84%	7.14%
C#CCNCc1ccc(-c2ccc(-c3nc4cc(C(F)(F)F)ccc4[nH]3)s2)cc1	0.44%	-0.12%	-1.09%
COc1c(O)cc2oc(-c3ccc(O)cc3)cc(=O)c2c1O	1.18%	1.7%	3.31%
